From ChEMBL document CHEMBL4513146, “CO-ADD screening of Karazin Kharkiv National University (Ukraine) compounds”
Results with a measured potency or affinity are listed apart.

Experiments:
Staphylococcus aureus = conditions: Concentration 32 ug.mL-1;; ASSAY_TEST Inhibition of Bacterial Growth; detection method Absorption (OD600); MEDIA CAMHB; plate type 384well; NBS; CORNING #3640; time 18 hr
Escherichia coli = conditions: Concentration 32 ug.mL-1;; ASSAY_TEST Inhibition of Bacterial Growth; detection method Absorption (OD600); MEDIA CAMHB; plate type 384well; NBS; CORNING #3640; time 18 hr

Question: `COc1ccc(NC(=O)c2ccc3nn(CC(=O)Nc4ccc(S(C)(=O)=O)cc4)c(=O)n3c2)cc1` was tested. Which Inhibition (Staphylococcus aureus) did it give?
Answer: 11.72%

Question: What about the Inhibition (Escherichia coli) of the same compound?
Answer: -6.83%

Question: For `CCOC(=O)c1ccc(NC(=O)CSc2nnc3c4cc(-c5ccc(OC)cc5)nn4ccn23)cc1`, which Inhibition (Staphylococcus aureus) is on record?
Answer: 10.14%

Question: What about the Inhibition (Escherichia coli) of the same compound?
Answer: 2.37%

Question: What does the source list for `O=C(CSc1nnc2c(=O)n(-c3cccc(F)c3)ccn12)N1CCN(c2ccc(F)cc2)CC1`?
Answer: Inhibition (Staphylococcus aureus): 3.76%; Inhibition (Escherichia coli): 1.02%

Question: `Cc1ccc(CN(c2ccc(C(C)C)cc2)S(=O)(=O)c2cccn3cnnc23)cc1` was tested. Which Inhibition (Staphylococcus aureus) did it give?
Answer: 21.94%

Question: What about the Inhibition (Escherichia coli) of the same compound?
Answer: 4.59%

Question: What does the source list for `O=C(Cn1nc2ccc(SCc3ccc(Cl)cc3)nn2c1=O)Nc1ccc2c(c1)OCO2`?
Answer: Inhibition (Staphylococcus aureus): 9.4%; Inhibition (Escherichia coli): -2.43%

Question: Which results are given for `Cc1ccc(N(Cc2ccccc2F)S(=O)(=O)c2ccc3nncn3c2)cc1`?
Answer: Inhibition (Staphylococcus aureus): -11.4%; Inhibition (Escherichia coli): -11.46%

Question: `Cn1c(=O)c2ccc(C(=O)NC3CCCCC3)cc2n2c(=O)n(Cc3cccc(C(F)(F)F)c3)nc12` was tested. Which Inhibition (Staphylococcus aureus) did it give?
Answer: 12.74%

Question: What about the Inhibition (Escherichia coli) of the same compound?
Answer: -0.17%

Question: `COC(=O)c1ccc(CN(c2ccc(Cl)cc2)S(=O)(=O)c2ccc3nncn3c2)o1` was tested. Which Inhibition (Staphylococcus aureus) did it give?
Answer: 10.93%

Question: What about the Inhibition (Escherichia coli) of the same compound?
Answer: -7.28%

Question: With `CCOc1ccc(-n2ccn3c(SC(CC)C(=O)Nc4ccc(C(C)C)cc4)nnc3c2=O)cc1` (centres undefined) as the compound, how does the Inhibition (Staphylococcus aureus) read?
Answer: 5.33%

Question: And the Inhibition (Escherichia coli)?
Answer: -6.24%

Question: Which results are given for `CC(=O)c1cccc(NC(=O)CSc2nnc3ccc(C(=O)Nc4cccc(F)c4)cn23)c1`?
Answer: Inhibition (Staphylococcus aureus): 12.95%; Inhibition (Escherichia coli): -3.3%

Question: For `CCCn1c(=O)c2sccc2n2c(CCC(=O)NC(C)C34CC5CC(CC(C5)C3)C4)nnc12` (centres undefined), which Inhibition (Staphylococcus aureus) is on record?
Answer: -5.57%

Question: And the Inhibition (Escherichia coli)?
Answer: -7.36%

Question: With `COc1ccccc1-n1ccn2c(SCC(=O)Nc3ccc(F)cc3F)nnc2c1=O` as the compound, how does the Inhibition (Staphylococcus aureus) read?
Answer: -4.28%

Question: And the Inhibition (Escherichia coli)?
Answer: 0.2%

Question: How did the Inhibition (Staphylococcus aureus) turn out when `COc1cccc(CNC(=O)CSc2nnc3c(=O)n(-c4ccc(C)c(C)c4)ccn23)c1OC` was run?
Answer: 3.35%

Question: What about the Inhibition (Escherichia coli) of the same compound?
Answer: -0.9%

Question: How did the Inhibition (Staphylococcus aureus) turn out when `Cc1ccc(-c2ccc3nn(Cc4nc(-c5ccc(Cl)cc5)no4)c(=O)n3n2)cc1C` was run?
Answer: 0%

Question: What about the Inhibition (Escherichia coli) of the same compound?
Answer: -6.42%

Question: For `C=Cc1ccc(CSc2nnc3c(=O)n(-c4cccc(OC)c4)ccn23)cc1`, which Inhibition (Staphylococcus aureus) is on record?
Answer: 15.25%

Question: And the Inhibition (Escherichia coli)?
Answer: -3.1%

Question: `CC(C)c1nnc2c(SCC(=O)Nc3ccccc3Br)nc3ccccc3n12` was tested. Which Inhibition (Staphylococcus aureus) did it give?
Answer: 6.58%

Question: And the Inhibition (Escherichia coli)?
Answer: -0.85%

Question: How did the Inhibition (Staphylococcus aureus) turn out when `CC(C)c1ccc(Oc2nc3ccccc3n3c(=O)n(CC(=O)Nc4ccc5c(c4)OCO5)nc23)cc1` was run?
Answer: 7.37%

Question: And the Inhibition (Escherichia coli)?
Answer: 4.92%

Question: Which Inhibition (Staphylococcus aureus) does the source give for `CC(C)Sc1ccc2nn(CC(=O)Nc3ccc(Cl)cc3F)c(=O)n2n1` here?
Answer: 9.58%

Question: What about the Inhibition (Escherichia coli) of the same compound?
Answer: -1.02%

Question: With `Cc1nnc2c(SCC(=O)N3CCN(c4ccccc4F)CC3)nc3ccccc3n12` as the compound, how does the Inhibition (Staphylococcus aureus) read?
Answer: 19.81%

Question: What about the Inhibition (Escherichia coli) of the same compound?
Answer: 5.15%

Question: For `COc1ccc(-c2cc3c4nn(CC(=O)Nc5cc(Cl)ccc5C)c(=O)n4ccn3n2)cc1`, which Inhibition (Staphylococcus aureus) is on record?
Answer: 5.04%

Question: And the Inhibition (Escherichia coli)?
Answer: 1.53%

Question: Which Inhibition (Staphylococcus aureus) does the source give for `O=C(Cn1nc2c(N3CCSCC3)nc3ccccc3n2c1=O)NCc1ccccc1` here?
Answer: 1.1%

Question: What about the Inhibition (Escherichia coli) of the same compound?
Answer: -1.64%

Question: For `CCCCc1ccc(NC(=O)Cn2nc3ccc(-c4ccc(C)c(C)c4)nn3c2=O)cc1`, which Inhibition (Staphylococcus aureus) is on record?
Answer: 7.91%

Question: And the Inhibition (Escherichia coli)?
Answer: -1.54%

Question: What does the source list for `CCc1nnc2c(S(=O)(=O)N(Cc3cccc(C)c3)c3ccc(C(C)C)cc3)cccn12`?
Answer: Inhibition (Staphylococcus aureus): 20.56%; Inhibition (Escherichia coli): -0.18%

Question: For `O=c1n(Cc2ccc(Cl)cc2)nc2ccc(-c3ccccc3)nn12`, which Inhibition (Staphylococcus aureus) is on record?
Answer: 3.14%

Question: What about the Inhibition (Escherichia coli) of the same compound?
Answer: -1.49%

Question: For `CCC(C)NC(=O)CCn1c(=O)c2ccccc2n2c(=O)n(CC(=O)NCc3cccs3)nc12` (centres undefined), which Inhibition (Staphylococcus aureus) is on record?
Answer: 6.1%

Question: And the Inhibition (Escherichia coli)?
Answer: -2.09%

Question: Which results are given for `CCCN(C)c1nccn2c(=O)n(CC(=O)Nc3ccc(C#N)cc3)nc12`?
Answer: Inhibition (Staphylococcus aureus): 14.04%; Inhibition (Escherichia coli): -2.47%

Question: How did the Inhibition (Staphylococcus aureus) turn out when `Cc1ccccc1Oc1nccn2c(=O)n(CC(=O)Nc3ccc(C#N)cc3)nc12` was run?
Answer: 8.67%

Question: And the Inhibition (Escherichia coli)?
Answer: -0.39%

Question: For `CCc1cccc(NC(=O)CSc2nnc3c(=O)n(-c4ccccc4)ccn23)c1`, which Inhibition (Staphylococcus aureus) is on record?
Answer: 0.07%

Question: What about the Inhibition (Escherichia coli) of the same compound?
Answer: -11.7%

Question: For `CCOc1ccc(-n2ccn3c(SCC(=O)c4cc(C)c(C)cc4C)nnc3c2=O)cc1`, which Inhibition (Staphylococcus aureus) is on record?
Answer: 7.6%

Question: And the Inhibition (Escherichia coli)?
Answer: -6.02%

Question: Which results are given for `COc1ccc(NC(=O)Cn2nc3cc(C)nc(Nc4cc(C)cc(C)c4)n3c2=O)cc1`?
Answer: Inhibition (Staphylococcus aureus): 9.51%; Inhibition (Escherichia coli): -1.23%

Question: Which Inhibition (Staphylococcus aureus) does the source give for `O=C(CSc1nnc2c(=O)n(-c3cccc(F)c3)ccn12)Nc1ccc(Br)cc1F` here?
Answer: 15.57%

Question: And the Inhibition (Escherichia coli)?
Answer: -1.22%

Question: How did the Inhibition (Staphylococcus aureus) turn out when `Cc1nnc2c(=O)n(CC(=O)Nc3ccc(Cl)cc3F)c3ccccc3n12` was run?
Answer: 7.03%

Question: What about the Inhibition (Escherichia coli) of the same compound?
Answer: -1.92%
